From PubChem BioAssay
GPR151 ag = activators of human GPR151, primary screen, cell-based, PathHunter beta-arrestin, luminescence; PathHunter beta-arrestin GPR151 cells; activation, % at 11.2 µM; hit rate 1% among 650,000; in the data active = activation above about 4.9%;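 note: 0% = median of compound wells and 100% = cells with positive control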
Target sequence (Q8TDV0 whole entry, looked up): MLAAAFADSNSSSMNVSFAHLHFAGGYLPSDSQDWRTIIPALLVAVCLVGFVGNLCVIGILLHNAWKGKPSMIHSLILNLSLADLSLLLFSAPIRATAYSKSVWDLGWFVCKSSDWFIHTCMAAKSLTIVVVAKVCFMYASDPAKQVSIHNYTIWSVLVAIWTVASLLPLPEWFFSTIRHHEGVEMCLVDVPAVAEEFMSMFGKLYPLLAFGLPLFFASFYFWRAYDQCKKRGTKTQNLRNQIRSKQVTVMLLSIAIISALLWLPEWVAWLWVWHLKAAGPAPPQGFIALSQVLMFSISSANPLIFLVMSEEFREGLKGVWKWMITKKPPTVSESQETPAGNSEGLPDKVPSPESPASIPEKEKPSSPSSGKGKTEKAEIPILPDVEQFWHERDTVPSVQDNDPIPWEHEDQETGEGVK
MITF primary = MITF inhibitors, primary screen, biochemical, AlphaScreen, human | hit rate 0.91% among 650,000 | AlphaScreen MITF homodimerization, bead proximity signal | Microphthalmia-associated transcription factor (Homo sapiens), O75030 | AID 1259374, 2018 | inhibition, % at 2.6 µM; in the data active = inhibition above about 50%;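 note: 0% = vehicle wells with protein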
FBW7 activator = FBW7 E3 ligase activators, primary screen, biochemical, AlphaScreen, human; F-box/WD repeat-containing protein 7 (Homo sapiens), Q969H0; AlphaScreen FBW7–phospho-cyclin E peptide binding, activator screen; normalized activity (activation), % at 26.1 µM; hit rate 0.13% among 650,000; in the data active = normalized activity above about 1.9%;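 note: purified mutant Fbw7 with reduced substrate affinity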
TEAD-YAP block = TEAD-YAP interaction inhibition, primary screen, TEAD-YAP interaction inhibitor project, luminescence, HEK-TIYL cells; inhibition, % at 9.12 µM; AID 1259422, 2018; hit rate 1.4% among 640,000; TEAD-Gal4/YAP UAS-luciferase luminescence; in the data active = inhibition above about 32%;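 note: 0% = median of test compound wells and 100% = reference inhibitor wells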
* marks the source's active call; other numbers are inactive results. Most compounds without a hit are left out; they make up all but 3.5% or so of the library.

SMILES | GPR151 ag | MITF primary | FBW7 activator | TEAD-YAP block
O=C(Nc1ccc2nc3n(c(=O)c2c1)CCCCC3)c1cc([N+](=O)[O-])ccc1F | 1 | 0 | 0 | 29
CCN1CCN(CCCOc2ccccc2F)CC1 | 0 | 33 | 0 | 1
COc1cc(C(Nc2ccccn2)c2ccc3ccc(C)nc3c2O)cc(OC)c1O (stereo unspecified) | -1 | 19 | 0 | 33*
COc1ccc(OC)c(NS(=O)(=O)c2ccc(C(C)(C)C)cc2)c1 | 1 | 15 | 0 | 7
COc1ccc(CCNc2nc(Nc3ccccc3)nc3nc[nH]c23)cc1 | 2 | 7 | 0 | 24
CCc1ccc(/C=N\NC(=O)C2CC(=O)N(c3ccc(OC)cc3)C2)cc1 (stereo unspecified) | 1 | -16 | 0 | 47*
CN=c1scc(-c2ccccc2F)n1/N=C/c1ccccc1 | -7 | 18 | 0 | 99*
COc1ccc(/C=C/C(=O)Nc2ccccn2)cc1 | -10 | 6 | 0 | 47*
CCOc1ccc(NC2=CC(=O)CCC2)cc1 | 1 | -4 | 0 | -1
Cc1ccc(CN2CCc3nnc(CNC(=O)c4ccccn4)n3CC2)cc1 | -1 | 8 | 0 | 11
CC(C)NC(=O)N1CCC(c2nnc(C3CC3)s2)CC1 | -1 | 12 | 2.1* | 4
CCc1ccc2oc(-c3cccc(NC(=O)c4ccc(OC)c([N+](=O)[O-])c4)c3)nc2c1 | 1 | 1 | 0 | 1
COc1ccc(Cc2nnc(Nc3cccc(OC)c3)[nH]c2=O)cc1 | -1 | 14 | 0 | 57*
COC(=O)c1ccc(C)c(NS(=O)(=O)c2ccc(Cl)cc2)c1 | -1 | -6 | 0 | 54*
CCOc1ccccc1OCC(=O)N/N=C/c1ccc(O)c([N+](=O)[O-])c1 | 0 | 0 | 0 | 55*
Cc1ccc2nc(-c3ccc(OC(=O)c4cccc(I)c4)cc3)sc2c1 | -2 | -4 | 0 | 84*
Cc1cc(OCC(=O)Nc2ccccn2)ccc1Cl | 3 | -4 | 0 | 64*
NC(C(=O)N1CCC(Nc2ccc3cnccc3c2)CC1)c1ccc(-c2ccccc2)cc1 (stereo unspecified) | -1 | -12 | 0 | -18
CCN(CCCNC(=O)c1ccc(Cn2c(=S)[nH]c3cc4c(cc3c2=O)OCO4)cc1)c1cccc(C)c1 | 0 | -1 | 0 | 1
CCOC(=O)c1[nH]c(C)c(C(=O)Nc2cc(Cl)ccc2C)c1C | 0 | -10 | 0 | 47*
COc1ccc(NC(c2ccc(O)cc2)P(=O)(OC)OC)cc1 (stereo unspecified) | 0 | -6 | 0 | -4
CC(C)(C)C(=O)Nc1ccc2oc(-c3cncc(Br)c3)nc2c1 | 2 | 7 | 0 | 35*
O=C(CCn1nnc2ccccc21)N/N=C/c1cccc(O)c1 | 1 | 1 | 0 | -1
Cc1ccc(C2=NNC(c3ccncc3)S2)cc1 (stereo unspecified) | -1 | 8 | 0 | -12
COC(=O)c1ccc(NC(=O)COn2nnc3ccc([N+](=O)[O-])cc32)cc1 | 1 | -14 | 0 | 15
SMILES | GPR151 ag | MITF primary | FBW7 activator | TEAD-YAP block
CCOc1ccc(/C(O)=C2\C(=O)C(=O)N(c3nccs3)C2c2ccccc2)cc1 (stereo unspecified) | 0 | -3 | 0 | 36*
CCC(C)NC(=O)C(Cc1ccccc1)NS(=O)(=O)c1cccs1 (stereo unspecified) | -1 | -8 | 0 | 1
O=C(NCc1ccc(Cl)cc1Cl)C(=O)N/N=C/c1ccc(C(=O)O)cc1 | 0 | 12 | 0 | 5
Oc1ccc(/C=C/c2nc3ccccc3s2)cc1 | -10 | 13 | 0 | 73*
O=C(NCC(O)c1ccc(C(F)(F)F)cc1)c1cn(-c2ccc3[nH]ncc3c2)nn1 (stereo unspecified) | 0 | 11 | 0 | 2
CCN1CCN(CCOc2cccc3ccccc23)CC1 | 0 | -17 | 0 | 14
COc1ccc2nc(Cl)c(C3CC(c4ccc(C)cc4)=NN3C(=O)CCCC(=O)O)cc2c1 (stereo unspecified) | 0 | 11 | 0 | -6
Cc1cccc(-n2cc(-c3cc4ccccc4oc3=O)[nH]c2=S)c1 | -1 | 6 | 0 | 81*
COCCSc1ccccc1C(=O)NCCc1ccc(S(N)(=O)=O)cc1 | 0 | -10 | 0 | -4
CS(=O)(=O)N(CC(=O)NCc1ccc(Cl)cc1)c1ccccc1Br | -1 | -4 | 0 | 10
Cc1cccc(Oc2nc3ccccn3c(=O)c2/C=C(\C#N)C(=O)N2CCOCC2)c1C | -1 | 18 | 1 | 42*
Cc1ccccc1CNC(=O)N1CCC2(CC1)OCc1ccccc1O2 | 3 | -3 | 0 | -2
CCc1ccccc1-n1c(SCC(=O)Nc2nccs2)nnc1-c1cccnc1 | 0 | 6 | 0 | 57*
CCOC(=O)c1sc(NC(=S)NC(=O)c2ccccc2F)nc1C | -1 | -1 | 0 | 10
COc1ccc(C2C(C(=O)N3CCN(c4ccccc4OC)CC3)c3ccccc3C(=O)N2C)cc1OC (stereo unspecified) | 2 | 31 | 0 | 10
Cn1c(-c2cccc([N+](=O)[O-])c2)cnc1NCc1ccc(F)cc1 | 0 | 38 | 0 | -4
Cc1ccc(C)c(OC2=NS(=O)(=O)c3cc([N+](=O)[O-])ccc32)c1 | 3 | -3 | 0 | 0
CSc1ccc2nc(NC(=O)c3ccccc3C)sc2c1 | -6 | 5 | 0 | -39
COc1cccc(/C=C2\CN(C)C/C(=C\c3cccc(OC)c3OC)C2=O)c1OC | 0 | 17 | 0 | 33*
Cc1ccc2nc(-c3ccc(NC(=O)c4cc(I)ccc4Br)cc3)oc2c1 | -1 | 7 | 0 | -29
O=C(CSc1nc2cc(C(=O)NCC3CCCO3)ccc2c(=O)n1Cc1ccco1)NC1CCCC1 (stereo unspecified) | -1 | -3 | 0 | 11
C/C(=N/NC(=O)c1ccc(O)cc1)c1ccc(-c2ccccc2)cc1 | -1 | 5 | 0 | -32
CCOC(=O)C1=C(C)Nc2ncnn2C1c1ccccc1OCC (stereo unspecified) | -3 | -13 | 0 | -8
Cc1ccccc1/C=N/NC(=O)c1ccco1 | -1 | 2 | 0 | -55
COc1ccc(CNC(=O)c2c(C)nc3ccccn23)cc1OC | 0 | 3 | 0 | -5
SMILES | GPR151 ag | MITF primary | FBW7 activator | TEAD-YAP block
Cc1nonc1C(=O)NCC1Cc2c(F)ccc(-c3ccc(C(=O)C4CC4)cc3)c2O1 (stereo unspecified) | -1 | -14 | 0 | 63*
Oc1ccc(/C=N/Nc2ncc(-c3ccccc3)cn2)c(O)c1 | -1 | 31 | -1 | 62*
CNC(=O)c1ccccc1Nc1cc(NC(=O)CCc2ccccc2)ncc1C(F)(F)F | -2 | -3 | 0 | 64*
COc1nc(NCc2ccccc2)nc(-c2c(C)nn(C)c2C)n1 | 1 | 9 | 0 | -4
Oc1c(C(c2ccccc2Cl)N2CCCCC2)ccc2cccnc12 (stereo unspecified) | -1 | 26 | -1 | 87*
CCCOCc1cc(CN2CCN(C)CC2)c(O)c2ncccc12 | -2 | 94* | -1 | 7
CC(Nc1ncnc2ccccc12)c1ccccc1 (stereo unspecified) | 1 | 2 | 0 | 56*
O=C(CCc1nc2cccnc2n1-c1ccccc1)NCc1ccco1 | 1 | -17 | 0 | 5
CC(=O)Nc1ccnn1C1CCN(Cc2cc3ccccc3s2)CC1 | 0 | 13 | 0 | 3
